Results: PubChem BioAssay (Tox21)
Inconclusive results are not listed. The source made the active and inactive calls. Unless noted, the call rests on the fitted dose curve; in most records, active means well fitted curve in the direction sought with a large enough effect in the repeat runs; inconclusive means weak or mixed curves; inactive means no such curve, though single readings can be large; an effect the other way counts as inactive or inconclusive.

Experiments:
[1] = A CellTox Green Cytotoxicity Assay to monitor cytotoxicity in HEK293 cells - 32 hour (AID 1224881); further: nearly all actives have a fitted effect of over 40% in size
Outline: (§1)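 Read-out: fluorescence of a cell-impermeant cyanine dye staining DNA of dead cells, proportional to cytotoxicity. HEK293, 600 cells/well with reagent, compound (23 nL DMSO) added after 5 h; reads at 0, 8, 16, 24, 32, 40 h.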

[2] = A CellTox Green Cytotoxicity Assay to monitor cytotoxicity in HepG2 cells - 0 hour (AID 1224882); further: nearly all actives have a fitted effect of over 35% in size
Outline: (§2)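 HepG2, 600 cells/well premixed w/ CellTox Green; 5 h settle, 37 C/5% CO2; pintool cpd add (DMSO); 37 C, 40 h; fluorescence read at 0, 8, 16, 24, 32, 40 h.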

[3] = A CellTox Green Cytotoxicity Assay to monitor cytotoxicity in HepG2 cells - 32 hour (AID 1224883); further: nearly all actives have a fitted effect of over 50% in size
Outline: as §2

[4] = A CellTox Green Cytotoxicity Assay to monitor cytotoxicity in HEK293 cells - 8 hour (AID 1224884); further: nearly all actives have a fitted effect of over 35% in size
Outline: as §1

[5] = qHTS RealTime-Glo MT Cell Viability Assay in HepG2 cells - 16 hour (AID 1224885); further: nearly all actives have a fitted effect of over 50% in size
Outline: (§3)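 Compound treatment began 5 h after plating HepG2 cells (600/well) with NanoLuc luciferase and prosubstrate. Plates stayed at 37 C for 40 h; luminescence was captured at six time points, 0 h through 40 h.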

[6] = qHTS RealTime-Glo MT Cell Viability Assay in HEK293 cells - 24 hour (AID 1224886); further: top concentration of the series differs between compounds; nearly all actives have a fitted effect of over 50% in size
Outline: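 Quantitative high-throughput screen of the Tox21 10K library in HEK293: cells and RealTime-Glo reagents plated together, compound added at 5 h, luminescence monitored through 40 h at 37 C.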

[7] = qHTS RealTime-Glo MT Cell Viability Assay in HEK293 cells - 8 hour (AID 1224887); further: top concentration of the series differs between compounds; nearly all actives have a fitted effect of over 50% in size
Outline: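 Luminescence readout at each listed time point; HEK293, 600 cells/well, RealTime-Glo MT reagent added with cells; compounds pinned (23 nL in DMSO) after 5 h at 37 C; continuous culture at 37 C.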

[8] = A CellTox Green Cytotoxicity Assay to monitor cytotoxicity in HEK293 cells - 16 hour (AID 1224888); further: nearly all actives have a fitted effect of over 35% in size
Outline: as §1

[9] = qHTS RealTime-Glo MT Cell Viability Assay in HepG2 cells - 0 hour (AID 1224889); further: nearly all actives have a fitted effect of over 50% in size
Outline: as §3

[10] = A CellTox Green Cytotoxicity Assay to monitor cytotoxicity in HepG2 cells - 8 hour (AID 1224890); further: nearly all actives have a fitted effect of over 45% in size
Outline: as §2

[11] = qHTS assay to identify small molecule antagonists of the estrogen receptor alpha (ER-alpha) signaling pathway using the BG1 cell line in the presence of 0.1 nM 17-beta-estradiol - cell viability counter screen (AID 1259241); further: nearly all actives have a fitted effect of over 40% in size
Outline: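 Cytotoxicity counter-screen: live-cell protease activity measured by fluorescence (30 min reagent step) in the same wells. Cells were VM7Luc4E2 with endogenous ER-alpha and ERE-driven luciferase, treated 22 hr at 37C alongside 0.1 nM 17beta-estradiol final.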

[12] = qHTS assay to identify small molecule antagonists of the androgen receptor (AR) signaling pathway using the MDA cell line in the presence of 0.5 nM R1881 - cell viability counter screen (AID 1259242); further: nearly all actives have a fitted effect of over 45% in size
Outline: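 Live-cell protease fluorescence, CellTiter-Fluor, 30 min at 37C. Cells: MDA-kb2, 3,000/well, preincubated 5 hr. Compounds plus 0.5 nM R1881 final, 16 hr, 37C, 0% CO2.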

[13] = target: Androgen receptor (Homo sapiens) (UniProt P10275); assay: qHTS assay to identify small molecule antagonists of the androgen receptor (AR) signaling pathway using the MDA cell line in the presence of 0.5 nM R1881 (AID 1259243); further: nearly all actives have a fitted effect of over 50% in size
Outline: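 MDA-kb2, MMTV-luc (AR/GR elements); 3,000 cells/well; cpd + 0.5 nM R1881 final; 16 hr 37C, 0% CO2; ONE-Glo 30 min RT; luminescence.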

[14] = target: Estrogen receptor (Homo sapiens) (UniProt P03372); assay: qHTS assay to identify small molecule antagonists of the estrogen receptor alpha (ER-alpha) signaling pathway using the BG1 cell line in the presence of 0.1 nM 17-beta-estradiol (AID 1259244); further: nearly all actives have a fitted effect of over 50% in size
Outline: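 Luminescence after ONE-Glo (30 min, room temperature) measured ERE-luciferase activity in VM7Luc4E2 cells treated 22 h with compound and 0.1 nM final 17beta-estradiol as stimulator.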

[15] = qHTS assay to identify small molecule HDAC inhibitors (AID 1259364);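 further: wild-type HCT-116 cells with endogenous class I/II HDAC activity; top concentration of the series differs between compounds; nearly all actives have a fitted effect of over 45% in size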
Outline: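 HCT-116 (wild type), 1,500 cells/well, overnight; compound 2 hr 37C 5% CO2; HDAC-Glo I/II reagent 30 min RT; luminescence readout.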

[16] = qHTS assay to identify small molecule HDAC inhibitors - cell viability counter screen (AID 1259365)
Outline: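 CellTiter-Glo luminescence (30 min, room temperature) reported viability after a 2 h compound exposure at 37 C. Cells: wild-type HCT-116, 1,500 per well, seeded the night before.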

[17] = qHTS assay to identify small molecule agonists of the sonic hedgehog signaling (Shh) pathway - cell viability counter screen (AID 1259366); further: nearly all actives have a fitted effect of over 50% in size
Outline: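 Cytotoxicity counter screen: CellTiter-Fluor reagent added after 23 h compound exposure, then 1 h at 37C and fluorescence read. Cells were 3T3 Gli1-Luc, seeded 2,000 per well and dosed 4 h post-plating.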

[18] = qHTS assay to identify small molecule antagonists of the sonic hedgehog signaling (Shh) pathway - cell viability counter screen (AID 1259367); further: nearly all actives have a fitted effect of over 55% in size
Outline: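 Tox21 library chemicals were tested on a Gli1-Luc NIH/3T3 clone (2,000 cells/well) stimulated by conditioned medium; viability was quantified as fluorescence from CellTiter-Fluor reagent added at 23 hr.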

[19] = qHTS assay to identify small molecule agonists of the sonic hedgehog signaling (Shh) pathway (AID 1259368; calls by dose curve;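 further: NIH/3T3-derived 3T3Gli1-Luc cells carrying a stable Gli1-driven firefly luciferase reporter; series mostly up to about 92 µM; nearly all actives have a fitted effect of over 15% in size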)
Outline: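 Read-out: firefly luciferase luminescence from a Gli1 response element reporter stably integrated in NIH/3T3-derived 3T3Gli1-Luc cells, measured 30 min at room temperature after reagent addition. Compound exposure lasted 24 hr at 37 C, 5% CO2.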

[20] = qHTS assay to identify small molecule phospholipidosis (PLD) inducers (AID 1259344; active means well fitted curve in the direction sought with a large enough effect; an effect the other way counts as inactive or inconclusive)
Outline: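 Image-based: LipidTOX Red pit count/intensity per well and per cell; HepG2, 24 h compound at 37 C, PFA fixation, Hoechst counterstain.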
On the % scale 0 is the no-effect control and ±100 the full control effect.

Chain of Estrogen receptor (Homo sapiens) (P03372 whole entry, looked up): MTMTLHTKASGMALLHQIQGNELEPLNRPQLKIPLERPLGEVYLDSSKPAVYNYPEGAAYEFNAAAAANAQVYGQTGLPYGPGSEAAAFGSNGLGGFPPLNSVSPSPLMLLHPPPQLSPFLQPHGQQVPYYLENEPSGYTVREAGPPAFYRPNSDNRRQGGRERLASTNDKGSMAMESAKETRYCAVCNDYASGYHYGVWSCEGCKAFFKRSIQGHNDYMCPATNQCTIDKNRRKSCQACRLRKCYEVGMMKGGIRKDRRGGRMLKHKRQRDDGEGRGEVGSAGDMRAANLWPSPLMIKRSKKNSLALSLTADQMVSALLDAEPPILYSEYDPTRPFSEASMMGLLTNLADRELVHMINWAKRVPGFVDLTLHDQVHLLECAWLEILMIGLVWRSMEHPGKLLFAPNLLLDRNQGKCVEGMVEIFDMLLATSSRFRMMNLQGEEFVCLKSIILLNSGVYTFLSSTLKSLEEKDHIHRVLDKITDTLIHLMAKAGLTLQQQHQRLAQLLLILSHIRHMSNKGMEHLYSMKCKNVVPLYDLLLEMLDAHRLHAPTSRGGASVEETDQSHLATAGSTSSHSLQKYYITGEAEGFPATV
Chain of Androgen receptor (Homo sapiens) (P10275 whole entry, looked up): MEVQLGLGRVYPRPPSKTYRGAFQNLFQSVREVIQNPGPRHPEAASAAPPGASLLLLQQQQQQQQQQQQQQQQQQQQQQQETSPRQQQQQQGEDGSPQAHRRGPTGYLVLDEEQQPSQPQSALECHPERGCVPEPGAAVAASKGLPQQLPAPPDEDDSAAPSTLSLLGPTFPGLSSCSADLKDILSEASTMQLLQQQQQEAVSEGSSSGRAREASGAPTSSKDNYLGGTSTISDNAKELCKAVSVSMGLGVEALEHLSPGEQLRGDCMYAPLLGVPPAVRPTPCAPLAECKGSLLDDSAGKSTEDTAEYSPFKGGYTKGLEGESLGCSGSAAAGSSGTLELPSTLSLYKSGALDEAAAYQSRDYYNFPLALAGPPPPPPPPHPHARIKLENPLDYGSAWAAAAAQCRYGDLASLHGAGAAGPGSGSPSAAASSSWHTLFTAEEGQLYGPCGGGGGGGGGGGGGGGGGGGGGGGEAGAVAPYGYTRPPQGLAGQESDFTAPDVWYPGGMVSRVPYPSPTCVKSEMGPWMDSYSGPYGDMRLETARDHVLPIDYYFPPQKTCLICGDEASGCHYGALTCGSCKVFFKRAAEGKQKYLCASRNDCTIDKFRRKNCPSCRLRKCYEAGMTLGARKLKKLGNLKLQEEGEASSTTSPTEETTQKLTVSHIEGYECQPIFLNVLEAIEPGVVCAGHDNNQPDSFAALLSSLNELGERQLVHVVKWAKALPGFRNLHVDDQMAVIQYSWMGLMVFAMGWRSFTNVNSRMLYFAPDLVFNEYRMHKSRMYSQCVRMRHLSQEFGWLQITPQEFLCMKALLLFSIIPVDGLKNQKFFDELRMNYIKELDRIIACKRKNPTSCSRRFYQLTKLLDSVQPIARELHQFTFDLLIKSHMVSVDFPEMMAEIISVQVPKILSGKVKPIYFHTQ

CNC(=O)Oc1ccccc1C1OCCO1
inactive: Potency [1] | outcome [2] | Potency [3] | Potency [4] | Potency [5] | Potency [6] | Potency [7] | Potency [8] | Potency [9] | Potency [10] | outcome [11] | outcome [12] | Potency [13] | Potency [14] | Potency [15] | outcome [16] | Potency [17] | Potency [18] | outcome [19]

CCC1(c2ccccc2)C(=O)NC(=O)NC1=O
inactive: Potency [1] | outcome [2] | Potency [3] | Potency [4] | Potency [5] | Potency [6] | Potency [7] | Potency [8] | Potency [9] | Potency [10] | outcome [11] | outcome [12] | Potency [14] | outcome [20] | Potency [15] | outcome [16] | Potency [17] | Potency [18] | outcome [19]

COc1cc(C[C@@H](C)N)c(OC)cc1C
inactive: Potency [1] | outcome [2] | Potency [3] | Potency [4] | Potency [5] | Potency [6] | Potency [7] | Potency [8] | Potency [9] | Potency [10] | outcome [11] | outcome [12] | Potency [14] | Potency [15] | outcome [16] | Potency [17] | outcome [19]

CNCC(=O)c1ccc(O)c(O)c1
inactive: Potency [1] | outcome [2] | Potency [3] | Potency [4] | Potency [5] | Potency [6] | Potency [7] | Potency [8] | Potency [9] | Potency [10] | outcome [11] | outcome [12] | Potency [14] | PLD induction [20] -2.28% [at 7.66 µM] | Potency [15] | outcome [16] | Potency [17] | Potency [18] | outcome [19]

Cc1nc(N)nc(N)n1
inactive: Potency [1] | outcome [2] | Potency [3] | Potency [4] | Potency [5] | Potency [6] | Potency [7] | Potency [8] | Potency [9] | Potency [10] | outcome [11] | outcome [12] | Potency [13] | Potency [14] | Potency [15] | outcome [16] | Potency [17] | Potency [18] | outcome [19]

COC(=O)COc1ccc(Cl)cc1Cl
inactive: Potency [1] | outcome [2] | Potency [3] | Potency [4] | Potency [5] | Potency [6] | Potency [7] | Potency [8] | Potency [9] | Potency [10] | outcome [11] | outcome [12] | Potency [15] | outcome [16] | Potency [17] | Potency [18] | outcome [19]

CNC(=O)Oc1ccc(N(C)C)c(C)c1
inactive: Potency [1] | outcome [2] | Potency [3] | Potency [4] | Potency [5] | Potency [6] | Potency [7] | Potency [8] | Potency [9] | Potency [10] | outcome [11] | outcome [12] | Potency [14] | Potency [15] | outcome [16] | Potency [17] | outcome [19]

O=C(CCN1CC1)OCC(CO)(COC(=O)CCN1CC1)COC(=O)CCN1CC1
inactive: Potency [1] | outcome [2] | Potency [3] | Potency [4] | Potency [5] | Potency [6] | Potency [7] | Potency [8] | Potency [9] | Potency [10] | outcome [11] | outcome [12] | Potency [15] | outcome [16] | Potency [17] | Potency [18] | outcome [19]
